The list is not random: actives were taken first. Their share in the collection is about 3.5%.
TEAD-YAP inh: TEAD-YAP interaction inhibition, primary screen, TEAD-YAP interaction inhibitor project, luminescence, HEK-TIYL cells. inhibition, % at 9.12 µM. actives 1.4% (n = 640,000). TEAD-Gal4/YAP UAS-luciferase luminescence. AID 1259422, 2018; in the data active = inhibition above about 32%
GPR151 activ: activators of human GPR151, primary screen, cell-based, PathHunter beta-arrestin, luminescence; G-protein coupled receptor 151 (Homo sapiens), Q8TDV0; PathHunter beta-arrestin GPR151 cells; activation, % at 11.2 µM; actives 1% (n = 650,000); AID 1508602, 2020; in the data active = activation above about 4.9%
MITF inh: MITF inhibitors, primary screen, biochemical, AlphaScreen, human; AID 1259374, 2018; Microphthalmia-associated transcription factor (Homo sapiens), O75030; AlphaScreen MITF homodimerization, bead proximity signal; actives 0.91% (n = 650,000); inhibition, % at 2.6 µM; in the data active = inhibition above about 50%
Target sequence (O75030 whole entry, looked up): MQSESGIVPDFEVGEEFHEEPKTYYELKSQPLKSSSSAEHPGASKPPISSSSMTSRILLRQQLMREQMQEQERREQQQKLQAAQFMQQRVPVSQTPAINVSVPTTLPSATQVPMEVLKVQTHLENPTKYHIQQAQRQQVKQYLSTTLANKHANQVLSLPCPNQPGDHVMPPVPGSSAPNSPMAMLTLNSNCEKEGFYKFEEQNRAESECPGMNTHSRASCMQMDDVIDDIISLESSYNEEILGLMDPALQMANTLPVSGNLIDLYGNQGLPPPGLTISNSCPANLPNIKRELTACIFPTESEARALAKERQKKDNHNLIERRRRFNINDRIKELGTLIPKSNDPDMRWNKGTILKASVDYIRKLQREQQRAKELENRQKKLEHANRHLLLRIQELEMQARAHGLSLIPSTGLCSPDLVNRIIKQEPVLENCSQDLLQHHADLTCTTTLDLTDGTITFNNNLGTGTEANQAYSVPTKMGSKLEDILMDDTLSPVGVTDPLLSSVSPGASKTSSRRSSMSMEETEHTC
FBW7 act: FBW7 E3 ligase activators, primary screen, biochemical, AlphaScreen, human. F-box/WD repeat-containing protein 7 (Homo sapiens), Q969H0. AlphaScreen FBW7–phospho-cyclin E peptide binding, activator screen. normalized activity (activation), % at 26.1 µM. actives 0.13% (n = 650,000). AID 1259310, 2017; in the data active = normalized activity above about 1.9%;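 note: purified mutant Fbw7 with reduced substrate affinity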
MITF confirm: MITF inhibitors, retest of hits, confirmation, biochemical, AlphaScreen, triplicate; shares compounds with MITF inh; AlphaScreen MITF homodimerization, biotin/His-MITF beads; inhibition, % at 2.6 µM; actives 16% (n = 4,700); AID 1259372, 2018;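 active = inhibition above a cutoff derived from the DMSO control wells, cut at about 28% in these data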;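 note: inhibitors lower the bead chemiluminescence by keeping MITF from dimerizing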
AlphaScreen intf2: AlphaScreen optical interference compounds, counter-screen for MITF inhibitor project, biochemical, triplicate | shares compounds with MITF inh | LysRS AlphaScreen counterscreen, signal interference | inhibition, % at 2.6 µM | actives 7.6% (n = 4,700) | AID 1259376, 2018;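 active = inhibition above a cutoff derived from the DMSO control wells, cut at about 30% in these data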
A number is an active result; 0 = inactive; - = no result given.

SMILES	TEAD-YAP inh	GPR151 activ	MITF inh	FBW7 act	MITF confirm	AlphaScreen intf2
O=S(=O)(Cc1ccccc1)N1CCN(Cc2ccc(Br)cc2)CC1	0	0	59	0	0	0
CC(C)NC(=O)CSc1nc(-c2ccco2)cc(C(F)(F)F)n1	0	0	0	0	-	-
CCN(CCN1CCCC1)C(=O)CC1C(=O)NCCN1CC1CCCCC1 (stereo not drawn)	0	0	0	0	-	-
Cc1c(Cl)cccc1-n1c(SCC(=O)NCCc2ccc(S(N)(=O)=O)cc2)nc2n[nH]c(C)c2c1=N	0	0	0	0	-	-
O=C(NCc1ccc2c(c1)OCO2)C1CCN(Cc2nc3ccccc3[nH]2)CC1	0	0	63	0	0	0
Ic1ccc(OCCNC2CCCC2)cc1	0	0	59	0	0	0
C=CCOc1ccccc1CNc1n[nH]c2nc(C)cc(C(F)(F)F)c12	0	0	0	0	-	-
CC(C)S(=O)(=O)NCc1nnc2n1CCN(Cc1cc3ccccc3[nH]1)CC2	0	0	0	0	-	-
COc1ccc2nc(CN3CCN(C(=O)C4CC4)CC3)[nH]c2c1	0	0	68	0	0	0
C=CCc1ccc(OCCCCN2CCNCC2)c(OC)c1	0	0	67	0	0	0
CCCCC/C=C/C=C1/C=CC(=O)[C@@H]1C/C=C\CCCC(=O)O	-	0	0	-	-	-
O=C(Nc1cccc(Br)c1)Nc1nnc(N2CCCCCC2)s1	0	0	0	0	-	-
COc1ccc(-c2cc(C(=O)N/N=C(\C)c3cccs3)[nH]n2)cc1	0	0	0	0	-	-
Cc1ccc(C2=NNC3(S2)C(=O)Nc2ccc(C)cc23)cc1 (stereo not drawn)	0	0	0	0	-	-
COC(=O)c1ccc(CN2CCC(N(Cc3ccco3)C(=O)c3cccnc3)CC2)cc1	0	0	0	0	-	-
COc1ccccc1/C=C1/N=C(c2cccc([N+](=O)[O-])c2C)OC1=O	0	0	0	0	-	-
CC(C)=C1C2CC2C2C(C(=O)O)C12 (stereo not drawn)	0	0	60	0	0	0
COc1cc(OC)cc(C(=O)N2CCN(Cc3ccccc3OC)CC2)c1	0	0	61	0	0	0
CC(NCCN1CCOCC1)C(=O)Nc1ccccc1 (stereo not drawn)	0	0	98	0	0	0
Cc1nc(NCCCn2ccnc2)cc(-c2cccc(C(F)(F)F)c2)n1	0	0	61	0	0	0
COc1cc(OC)c(OC)cc1CN1CCN(Cc2ccccc2F)CC1	0	0	77	0	0	0
CC(O)CNCCCCOc1ccc2ccccc2c1Br (stereo not drawn)	0	0	71	0	53	40
CN1C(=O)/C(=C\c2sc(N3CCOCC3)nc2-c2ccccc2)c2ccccc21	0	0	0	0	-	-
COCCCNCCOc1ccc2ccccc2c1Br	0	0	59	0	0	0
CSc1ccc(CN2CCN(CCCc3ccccc3)CC2)cc1	0	0	64	0	0	0
SMILES	TEAD-YAP inh	GPR151 activ	MITF inh	FBW7 act	MITF confirm	AlphaScreen intf2
CC1CCCCN1CC(=O)Nc1ccccc1N1CCCCC1 (stereo not drawn)	0	0	52.5	0	0	0
CN(Cc1cc(Cl)c(O)c2ncccc12)C1CCCCC1	70	0	106	0	104	101
CCc1ccc(-n2c(SCc3cccc(Br)c3)nc3[nH]ncc3c2=O)cc1	0	0	0	0	-	-
COc1ccc(CN2CCN(C(=O)c3ccc(F)cc3)CC2)cc1OCc1ccccc1	0	0	0	0	-	-
CC(C)COc1ccc(/C=C2/NC(=O)N(Cc3ccccc3F)C2=O)cc1	0	0	0	0	-	-
COc1ccc(OC)c(CN2CCC(C(=O)NC(C)c3ccccc3)CC2)c1 (stereo not drawn)	0	0	52	0	0	0
O=C(N/N=C/c1ccc(Br)cc1)C1CC(=O)N(c2ccc(F)cc2)C1 (stereo not drawn)	0	0	0	0	-	-
CC(=O)CCCC(C)CCCC(C)CCCC(C)C (stereo not drawn)	0	0	0	0	-	-
COc1cc(/C=C/C(=O)Nc2ccc(S(=O)(=O)NC(C)(C)C)cc2)cc(OC)c1OC	0	0	0	0	-	-
CC(C)NCC(O)COc1ccccc1 (stereo not drawn)	0	0	0	0	-	-
O=C(NN1C(=O)/C(=C/c2ccc(O)cc2)SC1=S)c1cccc(O)c1	0	0	0	0	-	-

Bioassay records (PubChem)
